Measurements as given in PubChem BioAssay.

assay: A549 cell viability effects, profiling panel, calcein-AM fluorescence, 48 h, basal (AID 1162); settings: higher = more signal
Further: test concentration not given here.

Row | Structure (SMILES) | z-score
1 | C=C(CC1([C@@H](NP(=O)(c2ccccc2)c2ccccc2)[C@H]2C[C@@H]2CCCC)CC1)c1ccccc1 | -0.665
2 | CC[C@@H]1C=C(C(=O)O)[C@H](c2ccc(Br)cc2)N1S(=O)(=O)c1ccc(C)cc1 | -0.646
3 | C=C(CCCC)/C(=C/C[C@H](OC(C)=O)c1ccccc1OCCO)c1cc(C(=O)OC)ccc1OC | 0.379
4 | COC(=O)[C@@]1(Cc2ccc(OC)cc2)[C@H]2c3cc(C(=O)N(C)C)n(C)c3C[C@H]2CN1C(=O)c1ccccc1 | -1.37
5 | CN(C)CCCCCCNC(=O)[C@H]1C[C@H]2C(=O)N[C@@H](CCCCN)C(=O)N2[C@H]1c1cccc(OCCO)c1 | -0.214
6 | NC(=O)NCC#Cc1ccc2c(c1)[C@]1(C(=O)N2)[C@H](c2ccccc2OCCO)N2[C@H](c3ccccc3)[C@H](c3ccccc3)OC(=O)[C@H]2[C@@H]1C(=O)Nc1nc2ccccc2s1 | 0.334
7 | CC1CC/C=C\[C@H]2OC34C=CCN(C(C)(C)C)C(=O)[C@H]3N(CCO)C(=O)[C@@H]4C2C(=O)O1 (stereo partly drawn) | -0.986
8 | C=C(COC)/C(=C/C[C@H](OC(C)=O)c1ccc(CO)o1)c1cc(C(=O)OC)ccc1OC | -0.588
9 | CNS(=O)(=O)c1ccc(C)cc1 | 0.753

assay: adipocyte viability effects, profiling panel, cell-based, 3T3-L1 adipocytes, calcein-AM fluorescence, 48 h, basal (AID 1163); settings: 3T3-L1 adipocytes viability, higher = more signal

Row | Structure (SMILES) | z-score
10 | O=C1NC(=O)C2C1C=CC(C(O)c1cc(C(F)(F)F)cc(C(F)(F)F)c1)N2Nc1ccccn1 (stereo not drawn) | -0.485
11 | C=C(/C(=C/C[C@H](OC(C)=O)c1ccccc1OCCO)c1cnc2ccccc2c1)C(C)C | -0.665
12 | COC(=O)[C@H](Cc1ccccc1)N1CC2=C[C@@H](C3CC3)n3c(=O)n(C)c(=O)n3[C@H]2[C@@H]1[C@@H](O)Cc1ccccc1 | -0.375
13 | CC(=O)n1cc(C(O)C2C=CC3C(=O)N(c4ccccc4)C(=O)C3N2Nc2ccc([N+](=O)[O-])cc2)c2ccccc21 (stereo not drawn) | -0.479
14 | CN1C=C(C(=O)OCCS(C)(=O)=O)C(C(=O)OCCS(C)(=O)=O)=CC(c2ccc(CO)cc2)=CC1C1CC1 (stereo not drawn) | -0.0622
15 | COC(=O)[C@]1(CCC(=O)OC(C)(C)C)N=C(c2ccc(OCCCO)cc2)O[C@@H]1c1ccccc1CN=[N+]=[N-] | -0.354
16 | C=CCNC(=O)[C@@H]1[C@H]2C(=O)O[C@H](c3ccccc3)[C@H](c3ccccc3)N2[C@H](c2ccc(OCCO)cc2)[C@@]12C(=O)Nc1ccc(C#CCC(C(=O)OC)C(=O)OC)cc12 | 1.09
17 | COC(=O)C(CC#Cc1ccc2c(c1)[C@]1(C(=O)N2)[C@H](c2ccc(OCCO)cc2)N2[C@H](c3ccccc3)[C@H](c3ccccc3)OC(=O)[C@H]2[C@@H]1C(=O)N1CCc2cc(OC)c(OC)cc2C1)C(=O)OC | 1.16
18 | NC(=O)N1C(=O)C2C(C1=O)C1C=C(c3ccc(CO)cc3)C2C(c2cccs2)N1Cc1cccc(OC(F)(F)F)c1 (stereo not drawn) | 0.868
19 | C=CCC(OC(C)=O)[C@@H]1[C@@H](N(Cc2ccc(-c3ccccc3)cc2)C(=O)c2cccc3ccccc23)c2cc(OCCCO)ccc2N1C(=O)c1ccc(-c2ccccc2)cc1 (stereo partly drawn) | 0.286
20 | COc1cc(NN2C(C(O)c3ccco3)C=CC3C(=O)N(c4ccccc4)C(=O)C32)cc(OC)c1OC (stereo not drawn) | 0.117
21 | CC(C)[Si]1(C(C)C)O[C@@H](c2ccccc2)c2cc(-c3ccc(-c4ccc(Cl)c(Cl)c4)o3)nc(-c3ccccc3)c21 | -0.277
22 | CCOC(=O)C[C@H]1[C@H](OC(=O)c2ccc(C(=O)c3ccccc3)cc2)[C@@H](NC(=O)c2ccc3ccccc3n2)c2cc(OCCCO)ccc2N1C(=O)c1ccccc1 | 0.824
23 | CC(C)C(O)C1C=CC2C(=O)NC(=O)C2N1Nc1ccc(Cl)cc1Cl (stereo not drawn) | -0.699
24 | COc1ccc(C#Cc2ccc3c(c2)[C@]2(C(=O)N3)[C@H](C(=O)Nc3nc4ccccc4s3)[C@H]3C(=O)O[C@H](c4ccccc4)[C@H](c4ccccc4)N3[C@@H]2c2ccc(O)cc2)cc1 | 0.341
25 | COC(=O)[C@@]1(Cc2ccccc2)N=C(c2ccc(OCCCO)cc2)O[C@H]1c1ccccc1 | 0.598
26 | [N-]=[N+]=Nc1ccccc1[C@H]1OC(c2ccc(OCCCO)cc2)=N[C@@]1(CCS(=O)(=O)c1ccccc1)C(N)=O | 0.733
27 | O=C1C[C@@](C(=O)NC2CC2)(c2ccc([N+](=O)[O-])cc2)[C@@H](c2ccc(CO)cc2I)N1C1CCCCC1 | -0.536
28 | COc1cc2c(cc1OC)CN(C(=O)[C@H]1[C@@H]3C(=O)O[C@@H](c4ccccc4)[C@@H](c4ccccc4)N3[C@@H](c3ccc(O)cc3)[C@]13C(=O)Nc1ccccc13)CC2 | -0.843
